Data published in the supplement of paper PMC3414501.
Counter-ions that a name gives are not always drawn.

These compounds were tested on S. cerevisiae BY4741 (wild-type), vegetative growth in YPD (assay: growth sensitivity score (doubling time z-score vs DMSO controls); higher = slower growth, strongly negative scores also mark growth inhibition (complete suppression), active = hit call of the paper).
In short: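 Rich medium in microtiter plates was seeded with Saccharomyces cerevisiae strains BY4741 and AD1-9 at an OD600 of 0.065, and compounds were added as a 1:100 dilution of DMSO stock. A Tecan GENios reader recorded optical density every 15 min for 24 hours, with eight solvent-only wells in each experiment. Average doubling time was the time to reach a set generation point divided by generation number. The growth sensitivity score was the compound mean minus the solvent-only mean, divided by the solvent-only standard deviation.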

Growth sensitivity score, active:
Cc1[nH]cnc1CN1CCc2c(c3ccccc3n2C)C1=O [Alosetron hydrochloride] (stock concentration (mM, diluted 1:100): 8.9) 3.01
C=CC[C@@H]1/C=C(\C)C[C@H](C)C[C@H](OC)[C@H]2O[C@@](O)(C(=O)C(=O)N3CCCC[C@H]3C(=O)O[C@H](/C(C)=C/[C@@H]3CC[C@@H](O)[C@H](OC)C3)[C@H](C)[C@@H](O)CC1=O)[C@H](C)C[C@@H]2OC [Tacrolimus] (stock concentration (mM, diluted 1:100): 10) 12

Growth sensitivity score, inactive:
CC(C)OC(=O)CCC/C=C\C[C@@H]1[C@@H](CC[C@@H](O)CCc2ccccc2)[C@H](O)C[C@@H]1O [Latanoprost] (stock concentration (mM, diluted 1:100): 10.3) 0.43
Cc1cccc(C)c1NC(=O)C(C)N (stereo unspecified) [Tocainide] (stock concentration (mM, diluted 1:100): 10) -0.53
CC(=O)O[C@H]1C[C@@H]2CC[C@@H]3[C@H](CC[C@@]4(C)[C@H]3C[C@H]([N+]3(C)CCCCC3)[C@@H]4OC(C)=O)[C@@]2(C)C[C@@H]1N1CCCCC1 [Vecuronium bromide] (stock concentration (mM, diluted 1:100): 10) 0.21
Cc1ncc([N+](=O)[O-])n1CC(C)O (stereo unspecified) [Secnidazole] (stock concentration (mM, diluted 1:100): 10) -0.7
